Test results taken from PubChem BioAssay (NCI).
This is part of a sample that, as a whole, favours compounds with a hit. Of some 83,000 tested, about 20% had one in any assay.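 Note: values are percent growth. 100 is the growth of untreated cells, values between 100 and 0 indicate rising inhibition; between -100 and 0 indicates cell death.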

Assays:
Experiment in all cases: NCI-60 one-dose screen, 48 h (100 = growth as untreated, 0 = no growth, -100 = all killed)
Conditions in all cases: 10 µM; active means growth percent below 10; inactive means the rest
DU-145 prostate = system: DU-145 prostate
K-562 leukemia = system: K-562 leukemia
MALME-3M melanoma = system: MALME-3M melanoma
MDA-MB-231 breast = system: MDA-MB-231 breast
RXF 393 renal = system: RXF 393 renal
SF-268 CNS = system: SF-268 CNS
SF-295 CNS = system: SF-295 CNS
SF-539 CNS = system: SF-539 CNS
UACC-257 melanoma = system: UACC-257 melanoma
M14 melanoma = system: M14 melanoma

Measured: growth

O=[N+]([O-])c1cccc(C(F)(F)F)c1
inactive: DU-145 prostate 120% | K-562 leukemia 119% | MALME-3M melanoma 135% | MDA-MB-231 breast 98% | RXF 393 renal 98.7% | SF-268 CNS 102% | SF-295 CNS 101% | SF-539 CNS 102% | UACC-257 melanoma 97.3% | M14 melanoma 97.9%

CC1SC(N)=NC1=O (stereo not given)
inactive: DU-145 prostate 117% | K-562 leukemia 112% | MALME-3M melanoma 108% | MDA-MB-231 breast 112% | RXF 393 renal 120% | SF-268 CNS 110% | SF-295 CNS 102% | SF-539 CNS 106% | UACC-257 melanoma 110% | M14 melanoma 103%

CCCCNC1(C#N)CCN(Cc2ccccc2)CC1
inactive: DU-145 prostate 135% | K-562 leukemia 114% | MALME-3M melanoma 94.7% | MDA-MB-231 breast 104% | RXF 393 renal 107% | SF-268 CNS 129% | SF-295 CNS 97.2% | SF-539 CNS 99.8% | UACC-257 melanoma 107% | M14 melanoma 76.6%

CC(=O)Cc1ccc(-c2ccccc2)cc1
inactive: DU-145 prostate 107% | K-562 leukemia 108% | MALME-3M melanoma 77.1% | MDA-MB-231 breast 95.9% | RXF 393 renal 102% | SF-268 CNS 98% | SF-295 CNS 99.8% | SF-539 CNS 108% | UACC-257 melanoma 98.8% | M14 melanoma 109%

O=C1c2ccccc2C(=O)c2c1ccc(C(=O)O)c2[N+](=O)[O-]
inactive: DU-145 prostate 107% | K-562 leukemia 77.3% | MALME-3M melanoma 98.1% | MDA-MB-231 breast 79% | RXF 393 renal 128% | SF-268 CNS 111% | SF-295 CNS 105% | SF-539 CNS 96% | UACC-257 melanoma 105% | M14 melanoma 87.2%

COC(=O)Nc1cccc(Cl)c1OC
inactive: DU-145 prostate 114% | K-562 leukemia 113% | MALME-3M melanoma 106% | MDA-MB-231 breast 124% | RXF 393 renal 90% | SF-268 CNS 107% | SF-295 CNS 81.8% | SF-539 CNS 98.2% | UACC-257 melanoma 103% | M14 melanoma 110%

O=c1cc(-c2ccccc2)nc2cc(-c3ccco3)[nH]n12
inactive: DU-145 prostate 115% | K-562 leukemia 42.8% | MALME-3M melanoma 84.2% | MDA-MB-231 breast 98.8% | RXF 393 renal 100% | SF-268 CNS 93.8% | SF-295 CNS 110% | SF-539 CNS 81.8% | UACC-257 melanoma 43.8% | M14 melanoma 77.8%

CCN(CC)CCNc1ccc(CO)c2sc3ccccc3c(=O)c12
inactive: DU-145 prostate 39.3% | K-562 leukemia 63.4% | MALME-3M melanoma 39.8% | MDA-MB-231 breast 50.1% | RXF 393 renal 36.6% | SF-268 CNS 40.5% | SF-295 CNS 44.9% | SF-539 CNS 50% | UACC-257 melanoma 11.6% | M14 melanoma 57.5%

CCCCN(CCCC)CCCO
inactive: DU-145 prostate 110% | K-562 leukemia 114% | MALME-3M melanoma 129% | MDA-MB-231 breast 116% | RXF 393 renal 119% | SF-268 CNS 101% | SF-295 CNS 124% | SF-539 CNS 101% | UACC-257 melanoma 113% | M14 melanoma 108%

COc1ccc(Oc2c(I)cc(CC(NC(C)=O)C(=O)O)cc2I)cc1 (stereo not given)
inactive: DU-145 prostate 107% | K-562 leukemia 63.9% | MALME-3M melanoma 88.4% | MDA-MB-231 breast 78.8% | RXF 393 renal 88.6% | SF-268 CNS 91.7% | SF-295 CNS 62.3% | SF-539 CNS 111% | UACC-257 melanoma 83.8% | M14 melanoma 80.8%

CNC(=O)c1ccccc1CC1(O)c2ccccc2Oc2ccccc21
inactive: DU-145 prostate 61.3% | K-562 leukemia 22% | MALME-3M melanoma 29.9% | MDA-MB-231 breast 66.3% | RXF 393 renal 61.3% | SF-268 CNS 57.7% | SF-295 CNS 36.8% | SF-539 CNS 56.5% | UACC-257 melanoma 58% | M14 melanoma 42.2%

COc1cc2nn(-c3ccccc3N)nc2cc1OC
inactive: DU-145 prostate 107% | K-562 leukemia 99.3% | MALME-3M melanoma 103% | MDA-MB-231 breast 116% | RXF 393 renal 87% | SF-268 CNS 100% | SF-295 CNS 105% | SF-539 CNS 96.5% | UACC-257 melanoma 107% | M14 melanoma 107%

Cc1cc(=O)cc(C)n1-c1ccccc1
inactive: DU-145 prostate 121% | K-562 leukemia 105% | MALME-3M melanoma 99.3% | MDA-MB-231 breast 106% | RXF 393 renal 104% | SF-268 CNS 109% | SF-295 CNS 96.3% | SF-539 CNS 102% | UACC-257 melanoma 106% | M14 melanoma 101%

NC(=S)NN=C1CCCC1
inactive: DU-145 prostate 96.8% | K-562 leukemia 65.7% | MALME-3M melanoma 85.3% | MDA-MB-231 breast 95% | RXF 393 renal 107% | SF-268 CNS 89.3% | SF-295 CNS 95.7% | SF-539 CNS 110% | UACC-257 melanoma 66.9% | M14 melanoma 83.1%

CCCOC(=O)C(O)c1ccccc1 (stereo not given)
inactive: DU-145 prostate 113% | K-562 leukemia 129% | MALME-3M melanoma 96.8% | MDA-MB-231 breast 90% | RXF 393 renal 111% | SF-268 CNS 99.7% | SF-295 CNS 109% | SF-539 CNS 101% | UACC-257 melanoma 108% | M14 melanoma 93.8%
